The source of these data is PubChem BioAssay (NCI).

About 83,000 compounds went through this panel and 20% of them were active in at least one assay; those are over-represented in the sample as a whole.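 A percent growth of 40 corresponds to 60% growth inhibition; 0 means no net growth; -100 means all cells died. Active threshold: below 10.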 A number with no mark means an inactive call. Active and inactive are the calls of the source.

Some test systems named below: SK-MEL-2 melanoma; EKVX NSCLC; SN12C renal; UO-31 renal; TK-10 renal; ACHN renal; CAKI-1 renal; A498 renal; CCRF-CEM leukemia; MOLT-4 leukemia; SR leukemia; RPMI-8226 leukemia; OVCAR-8 ovarian; OVCAR-5 ovarian; OVCAR-4 ovarian; SK-OV-3 ovarian; IGROV1 ovarian; OVCAR-3 ovarian; HS 578T breast; NCI/ADR-RES ovarian.
Holding throughout (test): NCI-60 one-dose screen, 48 h (100 = growth as untreated, 0 = no growth, -100 = all killed)
Common to all, as to conditions: 10 µM unless noted

Regarding `COC[C@H](C)n1c(C2CCOCC2)nc2cnc3cc(-c4c(C)noc4C)c(OC)cc3c21`, the growth in the assay on SK-MEL-2 melanoma is 76.6%; in the assay with EKVX NSCLC, 59.7%; in the assay on SN12C renal, 76.1%; in the assay on UO-31 renal it was 19.5%; in the assay with TK-10 renal, 29.4%; in the assay on ACHN renal it was 43.7%. Further, the growth was 16.2% in the assay on CAKI-1 renal; 5.12% (active) in the assay on A498 renal; 61.4% in the assay with CCRF-CEM leukemia; 42.2% in the assay with MOLT-4 leukemia; 33.5% with SR leukemia; 24% in the assay with RPMI-8226 leukemia. The growth in the assay on OVCAR-8 ovarian is 49.6%; in the assay on OVCAR-5 ovarian, 79.9%; with OVCAR-4 ovarian it was 54.7%; in the assay on SK-OV-3 ovarian it was 7.03% (active); with IGROV1 ovarian, 66.5%; in the assay with OVCAR-3 ovarian, 49.8%. In the assay on HS 578T breast, the growth was 12.6%.
As to `COC(=O)c1cccc(NC(=O)c2ccc(-c3cccc(N)c3)o2)c1`, the growth in the assay on SK-MEL-2 melanoma is 98.3%; in the assay on EKVX NSCLC, 94.5%; with SN12C renal, 94%; with UO-31 renal, 83%; in the assay on TK-10 renal it was 125%; with ACHN renal, 102%. Also, the growth with CAKI-1 renal was 91.3%; in the assay with A498 renal, 105%; in the assay with CCRF-CEM leukemia it was 71.7%; with MOLT-4 leukemia, 85.9%; with SR leukemia it was 95.8%; in the assay on RPMI-8226 leukemia, 78.8%. In addition, the growth with OVCAR-8 ovarian was 75.7%; in the assay on OVCAR-5 ovarian, 107%; with OVCAR-4 ovarian, 101%; in the assay with SK-OV-3 ovarian, 105%; in the assay with IGROV1 ovarian, 100%; in the assay with OVCAR-3 ovarian, 107%. In addition, the growth with HS 578T breast was 92.2%; in the assay on NCI/ADR-RES ovarian, 99.7%.
For the compound `CN(C)S(=O)(=O)c1cccc(-c2nc3sc4c(c3c(=O)[nH]2)CCCC4)c1`, the growth in the assay with SK-MEL-2 melanoma was 36.9%; in the assay on EKVX NSCLC it was 56.1%; with SN12C renal, 28.3%; with UO-31 renal it was 29.6%; in the assay with TK-10 renal it was -20.5% (active); in the assay on ACHN renal it was 96.5%. In addition, the growth with CAKI-1 renal is 65.5%; with A498 renal it was -29.8% (active); with CCRF-CEM leukemia, 35.5%; with MOLT-4 leukemia, 56.9%; in the assay with SR leukemia it was -48.6% (active); in the assay on RPMI-8226 leukemia, 23.9%. In addition, the growth in the assay with OVCAR-8 ovarian was 13.4%; with OVCAR-5 ovarian, 23.3%; in the assay with OVCAR-4 ovarian, -56.4% (active); in the assay with SK-OV-3 ovarian, 7.06% (active); with IGROV1 ovarian it was 32.1%; in the assay on OVCAR-3 ovarian, 19.5%. In the assay with HS 578T breast, the growth is -4.53% (active).
Consider `Cc1cc(C)nc(SC2=C(Nc3ccc(C)c(Cl)c3)C(=O)N(Cc3ccccc3)C2=O)n1`, for which the growth is 85.3% [30 µM] in the assay on SK-MEL-2 melanoma; 52.7% [30 µM] in the assay on EKVX NSCLC; 66.9% [30 µM] in the assay with SN12C renal; 16.7% [30 µM] in the assay on UO-31 renal; 84.8% [30 µM] with TK-10 renal; 81% [30 µM] in the assay on ACHN renal. In addition, the growth was 54.3% [30 µM] with CAKI-1 renal; 69.5% [30 µM] in the assay on A498 renal; 35.3% [30 µM] in the assay with CCRF-CEM leukemia; 7.47% [30 µM] (active) in the assay on MOLT-4 leukemia; 25.4% [30 µM] with SR leukemia; 7.62% [30 µM] (active) with RPMI-8226 leukemia. For the same compound, the growth in the assay with OVCAR-8 ovarian is 45.3% [30 µM]; in the assay on OVCAR-5 ovarian, 103% [30 µM]; in the assay with OVCAR-4 ovarian, 58.2% [30 µM]; with SK-OV-3 ovarian, 99% [30 µM]; in the assay on IGROV1 ovarian, 45.1% [30 µM]; in the assay with OVCAR-3 ovarian, 69% [30 µM]. The growth in the assay with HS 578T breast was 72.1% [30 µM].
For `Nc1ccc(S(=O)(=O)O)c2ccc(N=Nc3ccc(N=Nc4ccc(S(=O)(=O)O)cc4)c4ccccc34)c(O)c12`, the growth with SK-MEL-2 melanoma was 110%; in the assay on EKVX NSCLC it was 124%; with SN12C renal, 98.1%; in the assay on UO-31 renal it was 55.8%; in the assay on TK-10 renal, 98.7%; in the assay on ACHN renal, 101%. The growth in the assay with CAKI-1 renal is 95.3%; in the assay with A498 renal it was 98.8%; with CCRF-CEM leukemia, 106%; in the assay with MOLT-4 leukemia it was 80.2%; with SR leukemia it was 99.8%; in the assay with RPMI-8226 leukemia, 104%. The growth was 103% in the assay on OVCAR-8 ovarian; 108% in the assay with OVCAR-5 ovarian; 115% in the assay on OVCAR-4 ovarian; 96% in the assay on SK-OV-3 ovarian; 86.5% in the assay on IGROV1 ovarian; 108% in the assay on OVCAR-3 ovarian. Besides, the growth in the assay on HS 578T breast is 100%; in the assay with NCI/ADR-RES ovarian it was 112%.
Take `O=C1c2cc3c(cc2-c2c1c1ccc(Cl)cc1c(=O)n2CCCN1CCOCC1)OCO3`: the growth is 100% with SK-MEL-2 melanoma; 93.8% with EKVX NSCLC; 46.3% in the assay on SN12C renal; 44.5% in the assay on UO-31 renal; 103% in the assay on TK-10 renal; 13.1% in the assay with ACHN renal. For the same compound, the growth with CAKI-1 renal was 21.4%; in the assay with A498 renal, 76.2%; with CCRF-CEM leukemia it was 20.7%; in the assay on MOLT-4 leukemia it was 8.7% (active); with SR leukemia it was 4.71% (active); in the assay with RPMI-8226 leukemia, 60.8%. Moreover, the growth in the assay with OVCAR-8 ovarian was 70.9%; in the assay with OVCAR-5 ovarian it was 109%; in the assay with OVCAR-4 ovarian it was 91.9%; in the assay on SK-OV-3 ovarian, 33.4%; in the assay on IGROV1 ovarian, 82.6%; in the assay on OVCAR-3 ovarian, 86.5%. In the assay with HS 578T breast, the growth was 108%.
For the compound `COc1ccc(-c2cc(=O)c3c(OC)c4ccoc4cc3o2)cc1`, the growth with SK-MEL-2 melanoma is 131%; in the assay on EKVX NSCLC, 86.3%; in the assay on SN12C renal it was 93.8%; in the assay on UO-31 renal, 90.7%; in the assay with TK-10 renal it was 108%; in the assay on ACHN renal, 102%. The growth in the assay with CAKI-1 renal is 103%; in the assay on A498 renal it was 121%; with CCRF-CEM leukemia it was 109%; in the assay with MOLT-4 leukemia, 84.7%; in the assay with SR leukemia, 82.4%; in the assay on RPMI-8226 leukemia, 102%. Further, the growth with OVCAR-8 ovarian was 99.2%; with OVCAR-5 ovarian, 93.6%; with OVCAR-4 ovarian, 109%; with SK-OV-3 ovarian it was 112%; in the assay on IGROV1 ovarian it was 113%; in the assay with OVCAR-3 ovarian it was 106%. In addition, the growth with HS 578T breast was 120%; in the assay on NCI/ADR-RES ovarian, 96.2%.
In the case of `COc1ccc(-c2cc(Nc3ccnc(N4CCOCC4)n3)on2)cc1`, the growth is 42% with SK-MEL-2 melanoma; 50.9% in the assay with EKVX NSCLC; 47.2% in the assay with SN12C renal; 51.9% with UO-31 renal; 69.1% with TK-10 renal; 44.9% with ACHN renal. The growth was 51.8% in the assay on CAKI-1 renal; -0.776% (active) in the assay with A498 renal; 17.2% in the assay on CCRF-CEM leukemia; 21.2% with MOLT-4 leukemia; 31.1% in the assay with SR leukemia; 25.2% in the assay with RPMI-8226 leukemia. Besides, the growth was 37.2% in the assay on OVCAR-8 ovarian; 46.6% with OVCAR-5 ovarian; 62.1% in the assay with OVCAR-4 ovarian; 43.2% in the assay with SK-OV-3 ovarian; 43.1% in the assay with IGROV1 ovarian; -17.6% (active) in the assay on OVCAR-3 ovarian. Besides, the values for the growth with HS 578T breast and in the assay with NCI/ADR-RES ovarian were 18.7% and 10.8%, respectively.
